# Assay results taken from PubChem BioAssay (NCATS).
# Results filed as inconclusive are left out. Activity calls are given as the source filed them. The call rests on the fitted dose curve; in most records, active means well fitted curve in the direction sought with a large enough effect; inconclusive means small, poorly fitted or top-dose-only effect, or another doubt; inactive means no such curve, though single readings can be large; an effect the other way counts as inactive or inconclusive.
# Test: MultiTox-Fluor Cytotoxicity Assay - LYMP1-001 - Live Cells (AID 947);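 further: 0% = DMSO only and full inhibition = tetraoctylammonium bromide control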
# Conditions: LYMP1-001 lymphoblastoid cells, live-cell protease fluorescence viability; series mostly up to 92.2 µM; activity change, negative = cytotoxicity: at the top concentration
row,Structure (SMILES),"activity change, negative = cytotoxicity"
1,CC(=O)CC(C)C,7.62% (inactive)
2,CCCCC(CC)CO (stereo unspecified),2.01% (inactive)
3,O=CNc1ccccc1,-17.8% (inactive)
4,Clc1ccc(Cl)c(Cl)c1Cl,-4.37% (inactive)
5,C=CCCCCCCC=C,-0.869% (inactive)
6,CCCCCCC=O,3.21% (inactive)
7,CCCCC(CC)COCC1CO1 (stereo unspecified),-5.47% (inactive)
8,C=CCOC(=O)COCCC(C)C,-14.5% (inactive)
9,O=C(O)CNC(=O)c1ccc(CO)o1,-6.42% (inactive)
10,CCN(Cc1ccccc1)c1ccccc1,-6.56% (inactive)
11,CC(=O)c1cccc([N+](=O)[O-])c1,2.16% (inactive)
12,O=C(O)CNC(=O)c1ccc([N+](=O)[O-])cc1,-22.7% (inactive)
13,Nc1c(Cl)cc(Cl)cc1Cl,11.8% (inactive)
14,C=CCCCC,9.27% (inactive)
15,NC(=O)c1cccc([N+](=O)[O-])c1,-1.76% (inactive)
16,C=C(C)OC(C)=O,6.36% (inactive)
17,CC(C)Cc1nccs1,-3.04% (inactive)
18,CC(C)c1ccccc1,1.97% (inactive)
19,CCOCCOCC,-30% (inactive)
20,CCC1CO1 (stereo unspecified),3.31% (inactive)
21,Cc1ccc(C#N)cc1,9.09% (inactive)
22,Cc1ccc(C)cc1,13.8% (inactive)
23,CC(=O)c1nccs1,-2.06% (inactive)
24,CCc1ccccc1,2.36% (inactive)
25,CCCCC(C=O)CC (stereo unspecified),-12.4% (inactive)
26,CC(C)=C1CCC(C)CC1=O (stereo unspecified),-3.81% (inactive)

# Test: Cell Viability - LYMP1-002 - Assay at 16 hr (AID 948);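 further: 0% = DMSO alone and full effect = 92 µM tetraoctylammonium bromide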
# Conditions: LYMP1-002 lymphoblastoid cell viability; series mostly up to 92.2 µM; activity change, negative = cytotoxicity: at the top concentration
# How it was run: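 Human lymphoblastoid cells (LYMP1-002), 2500/well, were preincubated 5 hr at 37 C, then exposed to compounds for 16 hr at 37 C in complete medium. Cellular ATP was read by CellTiter-Glo luminescence after 30 min at room temperature; AC50 from Hill fits.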
row,Structure (SMILES),"activity change, negative = cytotoxicity"
1,Nc1nc(CC(=O)O)cs1,-2.02% (inactive)
2,CCCCC(=O)N(C)C,-5.16% (inactive)
3,O=CNc1ccccc1,0.688% (inactive)
4,Cc1cc(C)cc(N)c1,-7.29% (inactive)
5,O=C(O)CNC(=O)c1ccc(CO)o1,-5.12% (inactive)
6,C=C(C)C(N)=O,-5.59% (inactive)
7,O=C(O)c1cccc(Cl)c1Cl,2.05% (inactive)
8,CC(C)c1ccccc1,-4.67% (inactive)
9,NC(=O)CCCCC(N)=O,-4.33% (inactive)
10,CCOC(C)(C)C,2.8% (inactive)
11,CC(N)CN (stereo unspecified),1.44% (inactive)
12,Cc1ccc(C(C)(C)C)cc1,-8.21% (inactive)
13,CN(C)CCCCl,-2.04% (inactive)
14,CC(=O)c1nccs1,4.53% (inactive)
15,CCc1ccccc1,-6.64% (inactive)
16,CC(C)=C1CCC(C)CC1=O (stereo unspecified),-3.32% (inactive)
17,CCCCCCCCC,2.76% (inactive)
18,C=CCCCCCC,-1.92% (inactive)
19,Cc1ccc(C)c([N+](=O)[O-])c1,-1.71% (inactive)

# Test: MultiTox-Fluor Cytotoxicity Assay - LYMP1-002 - Live Cells (AID 955); further: on the % scale 0 is the no-effect control and ±100 the full control effect
# Conditions: LYMP1-002 lymphoblastoid live-cell protease fluorescence viability; series mostly up to 46.1 µM; viability change, negative = cytotoxic: at the top concentration
# How it was run: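 LYMP1-002 lymphoblastoid cells; 2500 cells/well; 16 hr compound exposure, 37 C; MultiTox-Fluor reagent 60 min RT; live-cell fluorescence Ex/Em=405/510; qHTS concentration-response, Hill-equation AC50; tetraoctylammonium bromide positive control.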
row,Structure (SMILES),"viability change, negative = cytotoxic"
1,Nc1nc(CC(=O)O)cs1,-1% (inactive)
2,CCCCC(CC)CO (stereo unspecified),-6.88% (inactive)
3,CCCCC(=O)N(C)C,0.838% (inactive)
4,Clc1ccc(Cl)c(Cl)c1Cl,1.43% (inactive)
5,C=CCCCCCCC=C,2.55% (inactive)
6,CCCCCCC=O,4.49% (inactive)
7,CCCCC(CC)COCC1CO1 (stereo unspecified),6.53% (inactive)
8,Cc1cc(C)cc(N)c1,9.95% (inactive)
9,C=CCOC(=O)COCCC(C)C,-0.196% (inactive)
10,C=C(C)C(N)=O,-1.18% (inactive)
11,CCN(Cc1ccccc1)c1ccccc1,-0.885% (inactive)
12,O=C(O)c1cccc(Cl)c1Cl,4.68% (inactive)
13,CC(=O)c1cccc([N+](=O)[O-])c1,-1.58% (inactive)
14,O=C(O)CNC(=O)c1ccc([N+](=O)[O-])cc1,8.14% (inactive)
15,Nc1c(Cl)cc(Cl)cc1Cl,4.11% (inactive)
16,C=CCCCC,13.8% (inactive)
17,C=C(C)OC(C)=O,1.14% (inactive)
18,CC(C)Cc1nccs1,5.68% (inactive)
19,CCOCCOCC,-0.793% (inactive)
20,CCC1CO1 (stereo unspecified),14.3% (inactive)
21,NC(=O)CCCCC(N)=O,-1.05% (inactive)
22,CCOC(C)(C)C,4.43% (inactive)
23,CC(N)CN (stereo unspecified),0.107% (inactive)
24,Cc1ccc(C(C)(C)C)cc1,3.92% (inactive)
25,CN(C)CCCCl,3.57% (inactive)
26,CCCCC(C=O)CC (stereo unspecified),-0.436% (inactive)
27,CCCCCCCCC,-2.58% (inactive)
28,C=CCCCCCC,6.85% (inactive)
29,Cc1ccc(C)c([N+](=O)[O-])c1,2.21% (inactive)

# Test: MultiTox-Fluor Cytotoxicity Assay - LYMP1-002 - Dead Cells (AID 960);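 further: 0% = DMSO and 100% = tetraoctylammonium bromide; nearly all actives have a fitted effect of over 60% in size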
# Conditions: LYMP1-002 lymphoblastoid cells, dead-cell protease fluorescence; series mostly up to 46.1 µM; cytotoxicity (dead cells): at the top concentration
# How it was run: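 Readout: fluorescence at 485/520 from cell-impermeant bis-AAF-R110 cleaved by proteases leaking from damaged cells. LYMP1-002 lymphoblastoid line, 16 hr compound treatment at 37 C, concentration-response in qHTS format; Hill-equation AC50 values.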
row,Structure (SMILES),cytotoxicity (dead cells)
1,Nc1nc(CC(=O)O)cs1,0.0076% (inactive)
2,CC(=O)CC(C)C,11.3% (inactive)
3,CCCCC(CC)CO (stereo unspecified),-8.48% (inactive)
4,CCCCC(=O)N(C)C,10.9% (inactive)
5,Clc1ccc(Cl)c(Cl)c1Cl,0.349% (inactive)
6,C=CCCCCCCC=C,3.08% (inactive)
7,Cc1cc(C)cc(N)c1,7.26% (inactive)
8,C=CCOC(=O)COCCC(C)C,-0.131% (inactive)
9,O=C(O)CNC(=O)c1ccc(CO)o1,9.43% (inactive)
10,C=C(C)C(N)=O,4.12% (inactive)
11,CCN(Cc1ccccc1)c1ccccc1,7.35% (inactive)
12,O=C(O)c1cccc(Cl)c1Cl,10.2% (inactive)
13,CC(=O)c1cccc([N+](=O)[O-])c1,-0.184% (inactive)
14,O=C(O)CNC(=O)c1ccc([N+](=O)[O-])cc1,33.4% (inactive)
15,Nc1c(Cl)cc(Cl)cc1Cl,17.4% (inactive)
16,C=CCCCC,23.5% (inactive)
17,NC(=O)c1cccc([N+](=O)[O-])c1,-23.1% (inactive)

row,Structure (SMILES),cytotoxicity (dead cells)
1,CC(C)Cc1nccs1,-4.17% (inactive)
2,CC(C)c1ccccc1,4.52% (inactive)
3,CCOCCOCC,8.86% (inactive)
4,NC(=O)CCCCC(N)=O,6.75% (inactive)
5,CCOC(C)(C)C,9.08% (inactive)
6,CC(N)CN (stereo unspecified),4.67% (inactive)
7,Cc1ccc(C(C)(C)C)cc1,3.76% (inactive)
8,Cc1ccc(C#N)cc1,24.9% (inactive)
9,Cc1ccc(C)cc1,0.543% (inactive)
10,CN(C)CCCCl,0.67% (inactive)
11,CCc1ccccc1,-14.7% (inactive)
12,CCCCC(C=O)CC (stereo unspecified),0.238% (inactive)
13,CC(C)=C1CCC(C)CC1=O (stereo unspecified),11.2% (inactive)
14,CCCCCCCCC,-3.99% (inactive)
15,C=CCCCCCC,-5.48% (inactive)
16,Cc1ccc(C)c([N+](=O)[O-])c1,-6.44% (inactive)

# Test: MultiTox-Fluor Cytotoxicity Assay - LYMP1-003 - Dead Cells (AID 961);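 further: 0% = DMSO and 100% = tetraoctylammonium bromide; nearly all actives have a fitted effect of over 70% in size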
# Conditions: LYMP1-003 lymphoblastoid cells, dead-cell protease fluorescence; series mostly up to 92.2 µM; cytotoxicity (dead cells): at the top concentration
# How it was run: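 Acute toxicity is scored as increased dead-cell protease activity in human lymphoblastoid LYMP1-003 cells after 16 h compound exposure in complete culture medium. Activity is normalized to DMSO basal and 15 uM tetraoctylammonium bromide as full response.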
row,Structure (SMILES),cytotoxicity (dead cells)
1,Nc1nc(CC(=O)O)cs1,-6.07% (inactive)
2,CC(=O)CC(C)C,-5.51% (inactive)
3,CCCCC(CC)CO (stereo unspecified),0.453% (inactive)
4,CCCCC(=O)N(C)C,8.1% (inactive)
5,O=CNc1ccccc1,-24.2% (inactive)
6,Clc1ccc(Cl)c(Cl)c1Cl,2.08% (inactive)
7,C=CCCCCCCC=C,-11.3% (inactive)
8,CCCCCCC=O,-7.38% (inactive)
9,CCCCC(CC)COCC1CO1 (stereo unspecified),-11% (inactive)
10,Cc1cc(C)cc(N)c1,-8.78% (inactive)
11,C=CCOC(=O)COCCC(C)C,-9.5% (inactive)
12,O=C(O)CNC(=O)c1ccc(CO)o1,-7.07% (inactive)
13,C=C(C)C(N)=O,-12.6% (inactive)
14,CCN(Cc1ccccc1)c1ccccc1,5.83% (inactive)
15,O=C(O)c1cccc(Cl)c1Cl,-3.78% (inactive)
16,CC(=O)c1cccc([N+](=O)[O-])c1,4% (inactive)
17,O=C(O)CNC(=O)c1ccc([N+](=O)[O-])cc1,-5.43% (inactive)
18,Nc1c(Cl)cc(Cl)cc1Cl,-9.47% (inactive)
19,C=CCCCC,-5.01% (inactive)
20,NC(=O)c1cccc([N+](=O)[O-])c1,-2.35% (inactive)

row,Structure (SMILES),cytotoxicity (dead cells)
1,C=C(C)OC(C)=O,-1.95% (inactive)
2,CC(C)Cc1nccs1,4.29% (inactive)
3,CC(C)c1ccccc1,-14.6% (inactive)
4,CCOCCOCC,-0.895% (inactive)
5,CCC1CO1 (stereo unspecified),-8.6% (inactive)
6,NC(=O)CCCCC(N)=O,-1.04% (inactive)
7,CCOC(C)(C)C,-8.25% (inactive)
8,CC(N)CN (stereo unspecified),2.68% (inactive)
9,Cc1ccc(C(C)(C)C)cc1,-7.1% (inactive)
10,Cc1ccc(C#N)cc1,-11% (inactive)
11,Cc1ccc(C)cc1,-3.7% (inactive)
12,CN(C)CCCCl,0.894% (inactive)
13,CC(=O)c1nccs1,3.48% (inactive)
14,CCc1ccccc1,6.35% (inactive)
15,CCCCC(C=O)CC (stereo unspecified),-10.9% (inactive)
16,CC(C)=C1CCC(C)CC1=O (stereo unspecified),-19.6% (inactive)
17,CCCCCCCCC,-7.36% (inactive)
18,C=CCCCCCC,-3.44% (inactive)
19,Cc1ccc(C)c([N+](=O)[O-])c1,-0.639% (inactive)
